# Compound activity (PubChem)
# Most compounds without a hit are left out; they make up all but 3.3% or so of the library.
# PNC inhibitor – inhibitors of perinucleolar compartment assembly | AID 2417 | PC3M PTB-GFP, PNC prevalence imaging, 16 h; active compounds read low | actives 3.1% (n = 140,000) | activity change (PNC), negative = inhibition, % at 10 µM;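 active = readout at or below -70, meaning at least 70% loss of cells showing the perinucleolar compartment, a nuclear body marking cancer cells; inconclusive = readout between -30 and a set limit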;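 also: plate controls were DMSO wells for no effect and camptothecin positive control wells for full effect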
#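 PC3M cells stably expressing PTB-GFP, 750–1000 cells/well, treated 16 h at 37 °C with compound (23 nl of library stock), in duplicate. After paraformaldehyde fixation and Hoechst stain, imaged at 20x; PNC prevalence scored by image analysis.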
# NPSR antagonist – antagonists of human neuropeptide S receptor cAMP signaling; CHO-NPSR cells, cAMP TR-FRET, antagonist mode; Potency, µM (highest dose often 38.3 µM), for the others: top-dose activity change, negative = inhibition, actives largely listed as inhibitors; actives 1% (n = 220,000); AID 1461; also: potency is read from the fitted curve at half-maximal effect; % is scaled to controls: 0 for no effect and ±100 for the full control effect; nearly all actives have a fitted effect of over 50% in size
# Target sequence (Q6W5P4 whole entry, looked up): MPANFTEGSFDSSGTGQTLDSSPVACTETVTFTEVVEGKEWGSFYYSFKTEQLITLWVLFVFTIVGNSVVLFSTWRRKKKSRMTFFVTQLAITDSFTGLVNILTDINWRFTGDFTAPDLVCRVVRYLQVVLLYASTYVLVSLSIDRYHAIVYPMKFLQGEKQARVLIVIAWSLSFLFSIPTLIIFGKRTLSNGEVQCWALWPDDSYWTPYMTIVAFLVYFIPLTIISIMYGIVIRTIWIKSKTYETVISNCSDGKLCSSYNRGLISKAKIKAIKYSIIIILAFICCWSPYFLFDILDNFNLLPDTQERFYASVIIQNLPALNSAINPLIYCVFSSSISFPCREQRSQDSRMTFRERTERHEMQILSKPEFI
# HttQ103 aggreg – mutant huntingtin aggregation inhibition; Potency, µM (highest dose often 46.1 µM), for the others: at the top dose activity change, negative = inhibition, actives largely listed as inhibitors; PC12 HttQ103-GFP aggregates, Acumen cytometry, 40 h; actives 1.1% (n = 220,000); also: potency is read from the fitted curve at half-maximal effect; % is scaled to controls: 0 for no effect and ±100 for the full control effect; nearly all actives have a fitted effect of over 60% in size
#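 PC12/HTTQ103-GFP, ecdysone-inducible; teb 100 nM; cpd qHTS titration; GFP aggregates read on laser cytometer, Ex 488/Em 500-530 nm.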
# IMPase cell inh – cell-permeable inhibitors of inositol monophosphatase (IMPase); 120,000 tested, under 10 active; P97697; CHO-M1 cells, IP1 accumulation, HTRF TR-FRET ratio; inhibition (IP1 accumulation), % at 46.1 µM; active = well fitted curve in the direction sought with a large enough effect in the signal ratio, not every such curve was filed as active; inconclusive = small, poorly fitted or top-dose-only effect, or a change in a side signal; inactive = no such curve, though single readings can be large or run the other way; the % refers to the signal ratio;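 also: cells stimulated with carbachol in lithium chloride buffer; plate controls were DMSO basal wells for no effect and reference inhibitor wells for full effect; higher means more IMPase inhibition seen as more IP1 and lower FRET ratio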
# Target sequence (P97697 whole entry, looked up): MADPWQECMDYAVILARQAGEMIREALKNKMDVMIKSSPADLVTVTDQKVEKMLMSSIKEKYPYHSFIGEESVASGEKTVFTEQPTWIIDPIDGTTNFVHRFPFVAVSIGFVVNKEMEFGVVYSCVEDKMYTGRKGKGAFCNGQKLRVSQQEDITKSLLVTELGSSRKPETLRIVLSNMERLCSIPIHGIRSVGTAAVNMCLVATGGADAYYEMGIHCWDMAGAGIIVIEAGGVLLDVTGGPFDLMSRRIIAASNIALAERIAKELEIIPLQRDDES
#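 CHO-M1 cells (CHO stably expressing M1 receptor), compound up to 46 uM final, stimulated with carbachol (50 uM as added) in buffer with 50mM LiCl, pH 7.4, 30 min at 37C. Cytosolic IP1 read by TR-FRET; AC50 from Hill fits.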
# HTT cytoprotect – protects HTT-Q103 PC12 cells, measured by ATP | actives 0.14% (n = 230,000) | AID 1471 | Potency, µM (titrated, usually from 56.4 µM), for the others: cytoprotection (ATP increase), usual class: activators | PC12 HTT-Q103 induced, cytoprotection, ATP luminescence, 40 h; also: potency is read from the fitted curve at half-maximal effect; % of control where 0% means no effect; nearly all actives have a fitted effect of over 45% in size
#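 Quantitative HTS on tebufenozide-induced (100 nM) PC12 cells expressing HTTQ103 exon 1–GFP; compounds tested as a concentration series; survival measured via cellular ATP.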
# 12-hLO inh – blocks human 12-lipoxygenase activity; P18054; purified 12-hLO, xylenol orange hydroperoxide absorbance; Potency, µM (titrated, usually from 57.1 µM), for inactives: top-dose activity change, negative = inhibition, actives largely listed as inhibitors; actives 0.12% (n = 150,000); AID 1452; also: potency is read from the fitted curve at half-maximal effect; % is scaled to controls: 0 for no effect and ±100 for the full control effect; nearly all actives have a fitted effect of over 55% in size
#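 Lipoxygenase turnover measured by absorbance at 573 and 405 nm after Fe-XO development. Human 12hLO 150 nM, arachidonate 40 uM, pH 7.0 Hepes buffer with detergent; 15 min compound preincubation, 30 min reaction.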
# * = called active by the depositor; ? = inconclusive; . = no result shown; [ ] = remark or other dose. Unless noted, calls follow the shape of the dose curve; as a rule, active = well fitted curve in the direction sought with a large enough effect; inconclusive = small, poorly fitted or top-dose-only effect, or another doubt; inactive = no such curve, though single readings can be large; an effect the other way counts as inactive or inconclusive.
SMILES,PNC inhibitor,NPSR antagonist,HttQ103 aggreg,IMPase cell inh,HTT cytoprotect,12-hLO inh
Cc1csc(SCC(=O)Nc2nc3ccccc3s2)n1,-9,0%[46.1 µM],-25%,5,-1%,-1%
Nc1cnccc1C(=O)O,.,7%,8%,.,-36%,.
CCCCCCc1ccc(-c2ncc(N)cn2)cc1,?,-10%[46.1 µM],18%,6,-17%,-7%
Cc1nc(N2CCOCC2)nc(N2CCCCC2C)c1[N+](=O)[O-] (stereo not drawn),.,?,6%[9.22 µM],.,-12%[10 µM],.
CO[C@@H]1COC(=O)C/C=C\[C@@H](C)[C@H](OC)COC(=O)[C@@H](C)COC(=O)C/C=C\[C@H]1C,.,.,.,.,-8%[10 µM],.
Cc1ccc(-n2c(-c3ccc(Br)cc3)c[n+]3c2CCc2ccc4cccnc4c2-3)cc1,19,10µM*,1.8µM*,-6,-111%,-5%
CN(C)Cc1c(O)ccc2oc(Cc3ccccc3)cc12,?,22%[46.1 µM],4.5µM*,5,-37%[10 µM],2%
CC1=CCC(C(=O)O)C(C(=O)O)C1 (stereo not drawn),?,6%[46.1 µM],10%,-3,5%[10 µM],-4%
O=C(O)CCCC(=O)Nc1ccc(Br)cc1,-100*,-5%[46.1 µM],15%[9.22 µM],9,7%,-1%
CCOC(=O)c1cc(CC)sc1/N=C/c1c(O)ccc2ccccc12,-88*,-1%,29%,.,8%[10 µM],-5%
O=C(COC(=O)Cc1ccc(Br)cc1)NCc1ccc(F)cc1,.,5%,21%,.,-55%,.
CS(=O)(=O)Nc1cccc(-c2cncnc2Nc2ccc(F)cc2)c1,.,.,.,.,5%,.
COc1ccc2c(c1)c(=O)oc1cc(O)ccc12,.,-1%,-4%[9.22 µM],.,11%[10 µM],.
Cc1ccc(C2C3=C(CC(C)(C)CC3=O)N=C3c4ccccc4C(=O)C32)cc1 (stereo not drawn),80,-49%,?,.,-4%[10 µM],-18%
COc1ccc(N=Cc2c(O)c3ccccc3n2C(C)=O)cc1,.,-28%,24%[9.22 µM],.,-12%[10 µM],.
COCCN1C(=O)C(O)=C(C(=O)c2ccco2)C1c1cccc(Oc2ccccc2)c1 (stereo not drawn),7,-5%[46.1 µM],3%,-16,-6%[10 µM],-25%
COc1cc2cc(C(=O)O)[nH]c2c(OC)c1OC,-97*,-7%[46.1 µM],11%[9.22 µM],0,1%,4%
FC(F)(F)c1cc(-c2ccccc2)nc(N2CCCCCC2)n1,52,-1%[46.1 µM],-24%,-3,-4%[0.074 µM],-5%
Cc1ccc2[nH]c(-c3ccc(F)cc3F)cc(=O)c2c1,.,.,.,.,-289%[96.6 µM],1%[0.00818 µM]
O=C(NC1=NCCS1)c1ccc([N+](=O)[O-])cc1Cl,.,9%,-10%,.,-40%,.
Cc1nc2c(-c3ccccc3)c[nH]n2c(=O)c1Cc1ccccc1,.,3%,7.1µM*,.,-150%,.
COc1cc2cc(C#N)c(SCC(=O)N3CCOCC3)nc2cc1OC,-100*,-9%[46.1 µM],18%,3,-6%[10 µM],-1%
O=C(NNc1nc(=O)c2cccnc2s1)c1ccccc1O,.,-2%,7.9µM*,.,-51%[10 µM],.
COc1ccc(C(=O)N2CCN(C3CCN(Cc4ccccc4)CC3)CC2)cc1OC,5,-1%[46.1 µM],3%[9.22 µM],1,-9%,-2%
Cn1c(Oc2ccc(Cl)cc2)nc2c1c(=O)n(Cc1ccc(F)cc1)c(=O)n2C,.,.,.,-2,.,.
SMILES,PNC inhibitor,NPSR antagonist,HttQ103 aggreg,IMPase cell inh,HTT cytoprotect,12-hLO inh
Cc1cc(=O)oc(C)c1C(=O)OCC(=O)c1ccc(Br)cc1,-90*,-1%[46.1 µM],-16%,3,-2%[1.9 µM],-26%
CCN(C(=O)COc1ncnc2sccc12)c1ccccc1,.,10%,-8%,.,1µM*,.
CC(=O)Nc1nnc(SCC(=O)NCC2CCCO2)s1 (stereo not drawn),-100*,?,1%,-4,0%,-5%
COc1ccc(-c2cn(-c3ccc(Cl)cc3)c3[n+]2CCCCC3)cc1,.,7%,-21%[9.22 µM],.,-11%[10 µM],.
CCOc1ccccc1NC(=O)CSc1nnc(-c2ccco2)n1Cc1ccco1,-23,-33%[46.1 µM],-14%,4,-4%,-8%
O=S(=O)(NC1CC1)c1ccc(S(=O)(=O)N2CCCc3ccccc32)cc1,?,-4%[7.67 µM],11µM*,5,23%[10 µM],-6%
O=C(NCc1ccco1)c1ccc(Cl)nc1,.,4%[7.67 µM],-5%[9.22 µM],.,7%[10 µM],.
Cc1ccc(C(=O)O/N=C/c2c(C(F)(F)F)nn(C)c2Sc2ccc(Cl)cc2)cc1,41,-6%[46.1 µM],13µM*,-3,-3%,2%
CN(C)CC(=O)N1c2ccccc2CCc2ccc(NC(=O)c3ccc(N)cc3)cc21,-85*,1%[46.1 µM],?,4,0%[10 µM],-1%
CCN1/C(=C/C(C)=C/c2sc3ccccc3[n+]2CC)Sc2ccccc21,.,?,1.1µM*,.,-186%,.
S=C(NCCC(c1ccccc1)c1ccccc1)Nc1ccccc1Cl,41,-28%[46.1 µM],20µM*,10,-53%,?
CCC(=O)NC(c1ccccc1OC)c1ccc2cccnc2c1O (stereo not drawn),-100*,-7%[46.1 µM],3.2µM*,13,-72%[10 µM],-23%
CC(Sc1nnnn1-c1ccccc1)C(=O)Nc1ccccc1-c1ccccc1 (stereo not drawn),-134*,-22%,?,.,-1%[10 µM],-1%
CC1(C)Cc2c(C#N)c(NCc3ccco3)nc(-c3ccco3)c2CO1,?,-2%[46.1 µM],1µM*,-2,-24%[10 µM],-20%
CCc1c(C)sc2nc(C(C)C)nc(SCC(=O)N3CCc4ccccc4C3)c12,?,?,3.5µM*,5[1.84 µM],-3%[10 µM],6%
O=C(Nc1nccs1)C(c1ccccc1)N1CCCC1 (stereo not drawn),.,3%,-5%,.,1.4µM*,.
O=C(N/C(=C/c1ccco1)C(=O)N1CCCC1)c1cccs1,-106*,-1%[46.1 µM],8%,-7,-3%,-3%
Cc1cc(SCC(=O)N/N=C/c2ccc(O)cc2O)c(C)cc1Br,?,-11%[46.1 µM],7.9µM*,2,-26%,?
Cn1c(=O)c2c(nc(Sc3ncccn3)n2Cc2ccccc2Cl)n(C)c1=O,?,-24%[46.1 µM],-24%,1,0%,9%
Cc1noc(C)c1-c1nc(Nc2ccncc2)c2ccccc2n1,.,.,.,.,10%,-7%
Cc1ccn2c(Nc3ccc4c(c3)OCO4)c(-c3ccccn3)nc2c1,48,-30%[46.1 µM],-18%,?,-21%[10 µM],-17%
